Several values for one entry are separate records, joined by “and”; a condition that tells them apart may be missing. Identical values can stand only once. About 83,000 compounds went through this panel and 20% of them were active in at least one assay; those are over-represented in the sample as a whole.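 48-hour exposure, single concentration, 96-well plates; percent growth endpoint where 0 means no net growth. Active: below 10.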 Activity calls are given as the source filed them.

One assay deals with U251 CNS. Put plainly: NCI-60 one-dose screen, 48 h (100 = growth as untreated, 0 = no growth, -100 = all killed). The note with it: 10 µM. How it is done: Growth inhibition of the U251 human tumor cell line is measured as a screen for anti-cancer activity. Cells are grown in 96 well plates and exposed to the test compound for 48 hours. Compounds are tested at a single concentration, which is 10^-5 M for most compounds. The reported endpoint is percent growth (GI% or GIPRCNT), where numbers from 0 - 100% represent growth inhibition, and numbers from -100% - 0 represent cell death. For example, a value of 40 represents 60% growth inhibition. A value of 0 means no net growth occurred over the course of the experiment. A value of -40 indicates 40% of cells at the beginning of the experiment died by the end of the experiment. A value of -100 means all cells are dead at the end of the experiment.
NCI-60 Human Tumor Cell Lines Screen was performed using the standard one-dose NCI protocol, which is described in more detail at https://dtp.cancer.gov/discovery_development/nci-60/default.htm.
Compounds with GIPRCNT values below 10 were considered active. Activity score was based on GIPRCNT using the following formula: […]
Score is 0 for GIPRCNT values of 100 or above, 50 for GIPRCNT values of 0, and 100 for GIPRCNT values of -100.
As for `CC(=O)/C=C/c1ccc(OCc2ccc(C(C)(C)C)cc2)cc1`, the growth was 88.9% (inactive).
As to `CCN(Cc1ccccc1)c1ccc(/C=C2\COc3ccccc3C2=O)cc1`, the growth is 96% (inactive).

The assay is the same for the next values; noted with them: 10 µM unless noted.
`CCCCCCCCCCCCCCCC[N+](C)(C)CCN(Cc1ccc(OC)cc1)c1ncccn1`: the growth was -82.5% (active) and 29.2% (inactive).
Consider `COc1ccc(/C=N/C2=C(C#N)C(c3ccccc3)c3c(ccc4ccccc34)O2)cc1` (stereo not given), for which the growth is 24.1% (inactive).
Regarding `COCCn1cc(-c2nc(-c3cn(CCOC)c4ncccc34)cs2)c2ccccc21`, the growth was 72.8% (inactive).
Turning to `CC12OC(CC(O)C1O)n1c3ccccc3c3c4c(c5c6ccccc6n2c5c31)C(=O)N(CCN1CCOCC1)C4=O` (stereo not given), the growth was 3.67% (active).
Regarding `CC1(C)C(N)=Nc2cc(OCCCCN3Cc4ccccc4C3)c(OCC3CC3)cc21`, the growth is 56.3% (inactive).
In the case of `COc1cc2nc3cc([N+](=O)[O-])ccc3c(NCCNCC(C)(C)O)c2cc1OC`, the growth was -23.6% (active).
`CCOC(=O)C(=CCC(C)C)C(=O)OCC`: the growth is 98.8% (inactive).
`CCN1CCN(C(=O)[C@]23CC[C@@H](C)[C@H](C)[C@@H]2C2=CC[C@@H]4[C@@]5(C)CCC(=O)C(C)(C)[C@@H]5CC[C@@]4(C)[C@]2(C)CC3)CC1`: the growth is -44.9% (active).
On to `C/C=C(/C)C(=O)O[C@@H]1CC(C)(C)CC2C34OC(=O)[C@@]21CC[C@@]3(C)[C@]1(C)CCC2C(C)(C)C(=O)CC[C@]2(C)C1C[C@@H]4Cl` (stereo not given in full), for which the growth was 92.1% (inactive).
For the compound `COc1ccc2nc3cc(Cl)ccc3c(NCCCNCCC(C)O)c2c1` (stereo not given), the growth is -41.4% (active).
For `COc1cc(F)c(/C=C/c2cc(/C=C/c3cc(OC)c(OC)cc3F)n(-c3cc(F)cc(F)c3)n2)cc1OC`, the growth is -1.48% (active).
On to `CC(C)=CCc1cc(O)c(O)c2oc3cc(O)cc(O)c3c(=O)c12`, for which the growth is 41% (inactive).
The same measure, in the same setting: under `Cc1c(C(=O)OCCCCOC(=O)c2c(C)n(C)c3scc[n+]23)[n+]2ccsc2n1C` stands 103% (inactive); under `O=C1c2cc3c(cc2-c2c1c1ccc(Cl)cc1c(=O)n2CCCn1ccnc1)OCO3`, -33.1% (active).
As for `Cc1c(CC(=O)OCCO)cc(-c2ccc(Cl)cc2)n1-c1ccccc1`, the growth is 91.7% (inactive).
As to `CCCCCCCCCCCCCCCC(=O)O[C@@H]1[C@@H](O)[C@@H](O)C([C@H](NC(=O)[C@@H]2C[C@@H](CCC)CN2C)[C@H](C)Cl)O[C@@H]1SC` (stereo not given in full), the growth was 102% (inactive).
As for `O=C(Nc1ccc2ncsc2c1)c1csc(Nc2ccc3[nH]ncc3c2)n1`, the growth is 38.6% (inactive).
Same read-out and setting: under `COc1ccc(CN2CCc3c(Cl)nc(N)nc3C2=O)c(OC)c1` stands 4.76% [100 µM] (active).
The same measure, in the same setting: under `CC(=O)c1c(C)nc(SCC(=O)Nc2ccc(Cl)cc2)n1-c1ccc(Cl)cc1` stands 89.8% (inactive); under `Nc1nc(Cl)nc2c1ncn2C1OC(CO)C(O)C1O` (stereo not given), 74.6% (inactive) and 64.1% (inactive).
Take `CCN(CC)CCOc1ccccc1C`: the growth was 108% (inactive).
On to `CCCCCCCCCCCCCCCCCCOc1cccc(CC(=O)OCC[N+](CC)(CC)CC)c1`, for which the growth was 37.6% (inactive).
With `O=C(NCc1cccnc1)/C(=C\c1ccc(Br)cc1)S(=O)(=O)c1ccccc1`, the growth was -87.1% (active).
For `CN(C)CCCn1c2nc(=O)[nH]c(=O)c-2nc2cc(Cl)c(Cl)cc21`, the growth was 55.2% (inactive).
`COc1cc(CO)cc2cc3ccccc3nc12`: the growth is 99.2% (inactive).
On to `CCN1C(=S)N(CC)C2C1NC(=S)N2/N=C/C=C/c1ccccc1` (stereo not given), for which the growth was 27.7% (inactive).
For `COc1ccc(-c2csc(NC(=O)CN3CCN(CCO)CC3)n2)cc1NS(=O)(=O)c1cccc2c(N(C)C)cccc12`, the growth is 29.5% (inactive).
With `Clc1ccc(/C=N\N2CCCCCC2)cc1`, the growth was 92.3% (inactive) and 98.5% (inactive).
On to `N#CSc1c[nH]c2ccc(/C=C/C(=O)/C=C(/C=C/c3ccc4[nH]cc(SC#N)c4c3)OB(F)F)cc12`, for which the growth was -27% (active).
As for `C=C1C(=O)O[C@@H]2[C@H]3[C@H](COC(C)=O)[C@@H](OC(C)=O)C[C@H]3C(=C)[C@@H](O)C[C@@H]12`, the growth was 89.9% (inactive).
For `O=[N+]([O-])c1ccc(S(=O)Cc2ccccc2)c([N+](=O)[O-])c1` (stereo not given), the growth is 93.6% (inactive) and 91% (inactive).
`Nc1nc(Nc2ccc(F)cc2)nn1C(=O)c1cc(Cl)ccc1Cl`: the growth was 76.1% (inactive).
On to `COc1cc2c(cc1OCCCOC1=C=C=C(c3ccc4c(c3)c3cc(-c5ccc(OCCCOc6cc7c(cc6OC)C(=O)N6CCC[C@H]6C=N7)cc5)ccc3n4S(=O)(=O)c3ccc(C)cc3)C=C1)N=C[C@@H]1CCCN1C2=O`, for which the growth is -29.8% (active).
Turning to `CN1CCN(c2ccc(/C=C/C(=O)c3ccc(O)cc3)cc2)CC1`, the growth is 86.7% (inactive).
As to `COc1cc(CNC(=O)CCCC/C=C/C(C)C)ccc1OCc1cn(-c2ccc([N+](=O)[O-])cc2)nn1`, the growth is 86.4% (inactive).
`Clc1cccc(Nc2ncnc3ccc(-c4cncc(-n5cnnn5)c4)cc23)c1`: the growth was 76.1% (inactive).

The assay is the same for the next values; noted with them: 100 µM.
Regarding `CC(=O)/C=C/c1ccc(OCc2ccc(C(C)(C)C)cc2)cc1`, the growth is 37.7% (inactive).
On to `CCN(Cc1ccccc1)c1ccc(/C=C2\COc3ccccc3C2=O)cc1`, for which the growth is 19.1% (inactive).

The values are drawn from PubChem BioAssay (NCI).
